Laboratory results taken from ChEMBL document CHEMBL3433997, “St. Jude Leishmania screening dataset” (2016).

Key:
Format in all cases: functional
[1] = biological target: Solute carrier family 2, facilitated glucose transporter member 1 (Homo sapiens) (UniProt P11166); experiment: ST_JUDE_LEISH: Cytotoxicity at 2uM final concentration against transgenic Leishmania Mexicana promastigotes LmGLUT1 that are glucose transport deficient and complemented with the human glucose transporter GLUT1. Activity is measured by DNA content using SYBR green in vitro
[2] = biological target: Hexose transporter 1 (Plasmodium falciparum) (UniProt O97467); experiment: ST_JUDE_LEISH: Cytotoxicity at 2uM final concentration against transgenic Leishmania Mexicana promastigotes LmPfHT that are glucose transport deficient and complemented with the Plasmodium falciparum hexose transporter. Activity is measured by DNA content using SYBR green in vitro
[3] = biological target: Glucose transporter (Leishmania mexicana) (UniProt O61059); experiment: ST_JUDE_LEISH: Cytotoxicity at 2uM final concentration against transgenic Leishmania Mexicana promastigotes LmGT2 that are glucose transport deficient and complemented with the L. Mexicana glucose transporter 2. Activity is measured by DNA content using SYBR green in vitro

Chain of Solute carrier family 2, facilitated glucose transporter member 1 (Homo sapiens) (P11166 whole entry): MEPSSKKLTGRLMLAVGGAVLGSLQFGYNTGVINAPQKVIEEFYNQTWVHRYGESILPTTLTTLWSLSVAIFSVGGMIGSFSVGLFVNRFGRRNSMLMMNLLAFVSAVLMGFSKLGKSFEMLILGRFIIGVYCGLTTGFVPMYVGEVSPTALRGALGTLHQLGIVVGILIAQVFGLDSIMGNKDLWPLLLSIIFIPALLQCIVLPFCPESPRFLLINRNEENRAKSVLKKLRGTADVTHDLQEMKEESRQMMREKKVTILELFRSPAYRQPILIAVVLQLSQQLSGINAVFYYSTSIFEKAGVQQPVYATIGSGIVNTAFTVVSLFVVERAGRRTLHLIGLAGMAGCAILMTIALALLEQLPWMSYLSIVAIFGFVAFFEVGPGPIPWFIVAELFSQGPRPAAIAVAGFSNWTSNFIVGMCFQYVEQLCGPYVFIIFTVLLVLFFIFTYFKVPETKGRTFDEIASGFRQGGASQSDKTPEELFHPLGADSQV

| Compound | inhibition [1] [%] | inhibition [2] [%] | inhibition [3] [%] |
| --- | --- | --- | --- |
| COc1ccc(NC(=O)/C=C/c2ccccc2Cl)cc1OCCN1CCC(N(C)C)CC1 | 2.23 | 1.6 | 1.83 |
| CC[C@H](C)CNC(=O)c1cncc(-c2ccc(CNCCCc3ccccc3)cc2)c1 | 1.47 | -1.11 | -2.21 |
| COc1ccc(CCNc2nc(NCCc3cnc[nH]3)nc(NCc3cccc4ccccc34)n2)cc1OC | 7.46 | 10.1 | 4.1 |
| CN1CCN(CCCN(Cc2csc(-c3ccc(CNCc4ccccc4)cc3)n2)S(=O)(=O)c2ccc(F)cc2)CC1 | 14.9 | 17.1 | 10.1 |
| C=CC[C@H](C[C@H](O)[C@H](Cc1ccccc1)NC(=O)c1ccc(-n2cccn2)cc1)C(=O)NC1CCCCC1 | 9.63 | 9.73 | 9.59 |
| N=C(N)c1ccc2[nH]c(SCc3ccccc3)nc2c1 | 1.18 | 1.38 | 0.24 |
| CCCCc1ccc(-c2nc(NC(=O)Nc3[nH]c(-c4ccccc4)nc3C(=O)OCC)c(C(=O)OCC)[nH]2)cc1 | 3.65 | 0.82 | -0.95 |
| S=C(NCCCCCN1CCC(c2c[nH]c3ccccc23)CC1)Nc1ccc(Cl)c(Cl)c1 | 1.88 | 1.44 | 2.15 |
| COc1ccc2nccc(N/N=C/c3cccc([N+](=O)[O-])c3)c2c1 | 3.18 | 2.68 | 4.33 |
| CN(CCN1CCCC1)c1nc2cc(-n3cnc4cc(-c5ccc(Cl)cc5)sc4c3=O)ccc2[nH]1 | 0.93 | 0.75 | 1.45 |
| CCc1sc(N2CCN(C)CC2)nc1C(=O)Nc1ccc(F)cc1C(F)(F)F | -1.9 | 1.37 | -0.43 |
| COc1ccc(-c2cnc3[nH]cc(-c4ccc(C(=O)O)cc4)c3c2)cn1 | -1.03 | 5.94 | 0.18 |
| O=C(Cc1c[nH]cn1)Nc1cccc(-c2ccc(-c3nc4cc(F)ccc4[nH]3)cc2)c1 | 9.26 | 10.1 | 7.18 |
| COc1cccc(Nc2nccc(NCC(O)c3cccc(C(F)(F)F)c3)n2)c1 (configuration not stated) | 4.86 | 5.48 | 1.78 |
| O=C(c1ccccc1)N1CCC[C@](CCCN2CCN(c3ccccc3O)CC2)(c2ccc(Cl)c(Cl)c2)C1 | 5.1 | 4.13 | 5.99 |
| COc1cc2nc(N3CCC(CNC(=O)c4cccc5cc[nH]c45)CC3)nc(N)c2cc1OC | 6.26 | 4.21 | 5.67 |
| CC(CN1CCN(C)CC1)C(=O)Nc1ccc(-c2ccc(-c3nc4cc(C(F)(F)F)ccc4[nH]3)cc2)cc1 (configuration not stated) | 6.67 | 4.86 | 2.49 |

| Compound | inhibition [1] [%] | inhibition [2] [%] | inhibition [3] [%] |
| --- | --- | --- | --- |
| CCc1cc(NC(=O)Nc2ccnc3ccccc23)ccc1OC | 19 | 17.9 | 11.6 |
| Oc1ccc(CNCC2CCN(CC3CCCCC3)CC2)cc1 | 5.22 | 0.53 | 5.43 |
| CN1CCC(C(=O)Nc2cccc(-c3ccc(-c4nc5ccccc5[nH]4)cc3)c2)CC1 | -0.41 | 1.25 | 1.04 |
| CN1C(C)(C)CC(NC(=O)c2ccc(-c3nc4cc(Cl)c(Cl)cc4[nH]3)cc2)CC1(C)C | 2.52 | 2.2 | 2.38 |
| Cc1cc(N2CCCCC2)nc2ccc(NC(=O)c3cncc(Br)c3)cc12 | 10.7 | 9.8 | 6.57 |
| Cc1cc(NC2CCN(Cc3ccccc3)CC2)nc(NCCCCc2ccccc2)n1 | 23.4 | 17.5 | 4.87 |
| COc1ccc(-c2ccc(NC(=O)c3ccc(Cl)cc3)cc2)cc1CN(C)CCN(C)C | 9.47 | 4.95 | 2.75 |
| Cc1cccc2nc(-c3ccc(-c4cccc(CNCCN(C)C)c4)cc3)[nH]c12 | 3.31 | 2.84 | 0.95 |
| CCCCCCNC(=O)C1Cc2c([nH]c3ccccc23)C2(CCN(CCc3ccccc3)CC2)N1 (configuration not stated) | 2.97 | 0.47 | 0.55 |
| NCCC(=O)Nc1ccc(-c2cnc3[nH]cc(-c4ccc(C(=O)O)cc4)c3c2)cn1 | 1.05 | 1.74 | 0.13 |
| CCOc1cc(C(=O)N[C@@H](Cc2ccccc2)[C@H](O)CNCc2cc(OC)cc(OC)c2)cc(N2CCCC2=O)c1 | 9.97 | 8.91 | 2.86 |
| COc1ccc(Nc2nccc(NCCNC(=O)Nc3cc(C)ccc3C)n2)cc1 | 11.1 | 9.29 | 1.38 |
| CN1CCCN(Cc2ccc(-c3ccc(NC(=O)c4cccc(Cl)c4)cc3)cc2)CC1 | 0.35 | -1.66 | -0.18 |
| Fc1ccc2[nH]c(-c3cccc(-c4cccc(CNCc5ccccc5)c4)c3)nc2c1 | 0.07 | -0.96 | -0.93 |
| CCOC(=O)c1ccc(NC(=O)NC2CCN(CCCCCNC(=O)/C=C/c3ccc(Cl)c(Cl)c3)C2)cc1 (configuration not stated) | 2.05 | 0 | 0.92 |
| N#Cc1cccc(/C=C/C(=O)NC2CCC(CCN3CCc4ccc(-c5cnccn5)cc4CC3)CC2)c1 (configuration not stated) | 7.94 | 7.48 | 7.56 |
| CCn1c(-c2nonc2N)nc2c(-c3cccc(Cl)c3)ncc(OCCCNCc3cnc(C)nc3N)c21 | 0.16 | -3.01 | 2.98 |
